# Bioassay records as filed in PubChem.
# BAZ2B inh: qHTS Assay for Inhibitors of BAZ2B. Potency, µM (doses to about 114 µM), for the others: at the highest dose activity change, negative = inhibition, hits mostly inhibitors. AlphaScreen BAZ2B-H3K14Ac peptide displacement. 360,000 tested, 4.4% active. Bromodomain adjacent to zinc finger domain protein 2B (Homo sapiens), Q9UIF8; also: % is scaled to controls: 0 for no effect and ±100 for the full control effect; nearly all actives have a fitted effect of over 60% in size
#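 Compounds, titrated to a top concentration of 110 uM, were incubated 30 min at room temperature with preformed BAZ2B/acetyl-K14 H3 peptide complex (50 nM each). Proximity signal was measured by AlphaScreen after 20 min with beads.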
# JMJD2A Tudor inh: qHTS Assay for Inhibitors of JMJD2A-Tudor Domain; Lysine-specific demethylase 4A (Homo sapiens), O75164; AlphaScreen JMJD2A-Tudor / H3K4me3 peptide binding; Potency, µM (series often up to 114 µM), without a hit: at the highest dose activity change, negative = inhibition, usual class: inhibitors; 390,000 tested, 4.4% active; AID 504339, 2011; also: % is scaled to controls: 0 for no effect and ±100 for the full control effect; nearly all actives have a fitted effect of over 50% in size
# HP1b chromo inh: HTS for Inhibitors of HP1-beta Chromodomain Interactions with Methylated Histone Tails. Chromobox protein homolog 1 (Homo sapiens), P83916. AlphaScreen HP1-beta / biotin-H3K9me3 peptide binding. Potency, µM (doses to about 114 µM), for inactives: at the top dose activity change, negative = inhibition, usual class: inhibitors. 390,000 tested, 0.56% active. AID 540317, 2011; also: nearly all actives have a fitted effect of over 70% in size
#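 Compound inhibition of the preformed complex between 50 nM HP1-beta and 50 nM biotinylated H3K9me3 peptide was read by AlphaScreen. Buffer was PBS pH 7.4 with 0.01% Tween-20. Incubations ran 30 min at room temperature, with 10 ug/mL donor/acceptor beads.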
# G9a inh: qHTS Assay for Inhibitors of Histone Lysine Methyltransferase G9a; Potency, µM (highest dose often 102 µM), inactives show top-dose activity, negative = inhibition, most hits filed as inhibitors; G9a H3K9 monomethylation, AlphaScreen, 2 h; 350,000 tested, 8.8% active; also: % is scaled to controls: 0 for no effect and ±100 for the full control effect; nearly all actives have a fitted effect of over 75% in size
#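 AlphaScreen read-out: biotin-H3K9 peptide (500 nM) methylation by 20 nM enzyme with 20 uM SAM, 2 h at room temperature after 15 min compound preincubation; anti-monomethyl H3K9 antibody plus donor/acceptor beads, 10 min dark.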
# L3MBTL1 block: qHTS Assay for the Inhibitors of L3MBTL1; 230,000 tested, 0.66% active; Potency, µM (highest dose often 57.1 µM), for inactives: at the highest dose activity, negative = inhibition, hits mostly inhibitors; Lethal(3)malignant brain tumor-like protein 1 (Homo sapiens), Q9Y468; AlphaScreen L3MBTL1–H3K9me1 peptide binding; also: % is scaled to controls: 0 for no effect and ±100 for the full control effect; nearly all actives have a fitted effect of over 60% in size
#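 AlphaScreen proximity signal between nickel-chelate acceptor and streptavidin donor beads (final 10 ug/mL) reports binding of 50 nM L3MBTL1 to 75 nM biotin-H3 K9me1 peptide; complex incubated with compounds 30 min at room temperature; cefsulodin titration as control.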
# The depositor's hits bear a star; ? = inconclusive; / = no result given; [ ] = dose if it differs, or a comment. This is a sample that favours compounds with a hit; in the whole collection about 11% have one here. Calls follow the shape of the dose curve; as a rule, active = well fitted inhibition curve with a large enough effect; inconclusive = small, poorly fitted or top-dose-only effect; inactive = no such curve, though single readings can be large or run the other way. Potency is read from the fitted curve at half-maximal effect.
SMILES,BAZ2B inh,JMJD2A Tudor inh,HP1b chromo inh,G9a inh,L3MBTL1 block
CC(C)=CC(=O)Nc1ccc(Cl)cc1,-35.9%,5.4%,54.5%,24.7%,11.7%
CN(C)CCCN1C(=O)C(O)=C(C(=O)c2cc3ccccc3o2)C1c1ccccc1 (centres undefined),?,-24.0%[11.4 µM],55.8%,14.1µM*,-3.8%
CC(=O)N1CCc2c(sc3c2c(=O)n(-c2ccc(C)cc2)c(=O)n3Cc2ccccc2C)C1,-19.9%,?,-10.4%,-4.5%[59 µM],/
NCC1O[C@@H](OC2C(N)CC(N)C(O)C2O[C@@H]2OC(CO)C(O)C2O)C(N)C(O)C1O (some centres undefined),/,/,/,-35.9%[2.33 µM],/
Cc1cc(Cl)ccc1NC(=O)C1CCN(c2nnc(-n3c(C)ccc3C)s2)CC1,-2.7%,-12.4%,19.8%,10.9%[59 µM],/
CCCNC(=S)N1CCN(C)CC1,39.8µM*,8.91µM*,?,10µM*,0.5%
CCCCn1c(-c2csc(CC)c2)n[nH]c1=S,-35.6%,39.8µM*,-18.8%,1.78µM*,-7.3%
O=C(OCC#CCSc1nnc(-c2cccc3ccccc23)o1)C1CCC1,/,100.7%,/,/,/
CSc1nc2ccccc2n1CC(=O)Nc1ccccc1,19.1%,-10.1%,24.3%,32.7%,2.8%
COc1ccccc1NC(=O)c1c(NCc2ccc(OC)c(OC)c2OC)sc2c1CCC2,-6.1%,-30.8%,11.2%,?,/
CC1=C(C(=O)OCC2CCCO2)C(c2ccc(Cl)c(Cl)c2)NC(=O)N1 (centres undefined),14.3%,-1.4%,20.4%,/,53.3%
Cc1ccc(NC(=O)Cn2nc(C)c3nn(-c4ccc(Cl)cc4)c(C)c3c2=O)cc1C,3.7%,-3.9%,26.8%[57 µM],0.0%[59 µM],/
COc1cccc(-n2sc3c(c2=S)-c2cc(OC)ccc2NC3(C)C)c1,10µM*,11.2µM*,5.62µM*,?,?
Cc1cccc(N(CC(=O)N(C)Cc2ccccc2)S(=O)(=O)c2ccccc2)c1C,0.6%,-2.4%,46.1%,-43.7%[59 µM],/
O=c1cc(-c2ccc(O)c(O)c2)oc2cc(O)c(C3OC(CO)C(O)C(O)C3O)c(O)c12 (centres undefined),?,25.1µM*,4.4%,-2.6%[12.7 µM],15.8µM*
COc1cc(OC)cc(-c2nc3ccccc3c(=O)n2OC(=O)c2ccc(Br)cc2)c1,?,20µM*,7.8%,?,4.1%
O=C(NC1(O)C(=O)c2ccccc2C1=O)c1ccc(C(F)(F)F)cc1,-17.4%,5.4%,23.1%,/,/
Cc1cc(O)ccc1Nc1nc(-c2sc(N)nc2C)cs1,-2.3%,50.1µM*,-31.2%,14.7%[59 µM],-7.5%
O=C(NCc1ccccn1)c1nn(-c2ccccc2Cl)nc1CO,-1.9%,-6.3%,29.8%,0.1%[59 µM],/
CNc1ccc(Br)cc(C(=O)/C=C/c2cccc(Cl)c2Cl)c1=O,?,44.7µM*,-20.7%,28.2µM*,?
O=C(O)c1ccccc1C(=O)N1N=C2/C(=C/c3cccc([N+](=O)[O-])c3)CCCC2C1c1cccc([N+](=O)[O-])c1 (centres undefined),44.7µM*,?,-5.0%,50.1µM*,-3.9%
C=CCOc1ccc(CNc2ccc(NC(=O)CC(C)C)cc2)cc1OC,50.1µM*,?,-1.1%,70.8µM*,-16.2%
CCOC(=O)C1=C(C)N=C2SCCC(=O)N2C1c1ccc(OCc2ccccc2)cc1 (centres undefined),8.1%,-24.9%,43.4%,16.8%[59 µM],/
CC(C)c1c(O)c(-c2cc3c(c(C(C)C)c2O)CCC2C(C)(C)CCC[C@@]32C)cc2c1CCC1C(C)(C)CCC[C@@]21C (some centres undefined),/,/,/,0.8%[2.33 µM],/
O=C(c1ccc([N+](=O)[O-])cc1)c1cc2ccc(O)cc2oc1=O,-24.6%,-11.6%,14.0%,50.1µM*,/
O=C(NC1CCCCC1NC(=O)c1ccco1)c1ccco1 (centres undefined),-0.6%,2.9%,48.9%,-9.9%[59 µM],6.9%
COc1ccc(C(=O)NCC(c2ccc3c(c2)OCO3)N2CCN(c3ccccc3F)CC2)cc1 (centres undefined),-25.5%,-33.9%,20.0%[57 µM],-26.7%[59 µM],/
